TDP1 cell noCPT: qHTS for Inhibitors of human tyrosyl-DNA phosphodiesterase 1 (TDP1): qHTS in cells in absence of CPT. DT40 Tdp1-/- hTDP1 cells, no CPT, ATP luminescence, 48 h. Potency, µM (top dose mostly 46.2 µM), hits mostly inhibitors. 15% of 420,000 active; note: nearly all actives have a fitted effect of over 55% in size
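Chicken DT40 Tdp1-/- cells stably complemented with human TDP1 were seeded at 400 cells/well with DMSO in place of 20 nM camptothecin. After compound pinning, cells grew at least 48 hr at 37 °C; viability read by CellTiter-Glo luminescence.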
TDP1 inh: blocks human tyrosyl-DNA phosphodiesterase 1. Potency, µM (top dose mostly 130 µM), actives largely listed as inhibitors. 0.28% of 350,000 active. recombinant TDP1, AlphaScreen DNA substrate cleavage; note: nearly all actives have a fitted effect of over 40% in size
Target sequence (Q9NUW8 whole entry, looked up): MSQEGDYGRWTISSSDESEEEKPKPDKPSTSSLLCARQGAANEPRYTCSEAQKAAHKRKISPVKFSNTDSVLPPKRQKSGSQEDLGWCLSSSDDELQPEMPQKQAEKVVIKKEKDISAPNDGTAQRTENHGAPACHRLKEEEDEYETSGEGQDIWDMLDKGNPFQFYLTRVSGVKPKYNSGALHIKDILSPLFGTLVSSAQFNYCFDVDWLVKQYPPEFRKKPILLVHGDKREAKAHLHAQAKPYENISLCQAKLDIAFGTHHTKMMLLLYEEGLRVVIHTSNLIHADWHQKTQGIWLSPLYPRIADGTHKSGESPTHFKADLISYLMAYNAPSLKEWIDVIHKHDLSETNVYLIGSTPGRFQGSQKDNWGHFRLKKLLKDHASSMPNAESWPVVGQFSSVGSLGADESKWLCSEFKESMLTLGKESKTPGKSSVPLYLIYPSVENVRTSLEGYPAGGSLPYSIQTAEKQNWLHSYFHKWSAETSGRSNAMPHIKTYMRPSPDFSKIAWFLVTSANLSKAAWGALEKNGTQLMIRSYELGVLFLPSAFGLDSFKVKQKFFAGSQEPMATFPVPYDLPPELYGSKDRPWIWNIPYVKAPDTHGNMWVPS
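E. coli-derived human Tdp1, 1 nM final. Cpd preinc 15 min RT; substrate 15 nM final, 5 min RT; AS bead mix 10 ug/ml final, 10 min RT. Signal loss = tyrosine-FITC cleavage. No-enzyme wells = max signal.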
HepG2 tox: counter-screen for TGF-b inhibitors: cytotoxicity in HepG2 cells; HepG2 CAGA-GFP viability, ATP luminescence, 18 h; Potency, µM (highest dose often 46.1 µM), actives largely listed as cytotoxic; 0.76% of 410,000 active; AID 588856
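CellTiter-Glo luminescence gave cytotoxicity after 18 hours at 37 degrees C. The cells were HepG2 CAGA-GFP in 1% FBS DMEM, stimulated with 500 pg/mL TGF-beta after compound addition. %Activity was normalised to no-cell wells (complete cell-killing) and DMSO (no toxicity), and curves were fitted and classified.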
TGFb inhibitor: TGF-b pathway inhibition. HepG2 CAGA-GFP TGF-b/SMAD3 reporter, GFP fluorescence, 18 h; TGF-beta stimulated, 500 pg/mL final. Potency, µM (highest dose often 46.1 µM), most hits filed as inhibitors. 1.2% of 410,000 active; note: nearly all actives have a fitted effect of over 65% in size
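Inhibition of TGF-beta-driven CAGA-GFP reporter expression in HEPG2 cells is measured by cellular GFP fluorescence after 18 h stimulation with 500 pg/mL recombinant TGF-beta in 1% FBS medium at 37 degrees C.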
TDP1 cell CPT: DT40-hTDP1 cell growth loss with CPT; chicken DT40 Tdp1-/-;hTDP1 cells + 20 nM CPT, ATP luminescence, 48 h; Potency, µM (top dose mostly 46.2 µM), most hits filed as inhibitors; 12% of 420,000 active; AID 686979; note: nearly all actives have a fitted effect of over 55% in size
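Cell growth measured by CellTiter-Glo luminescence after a minimum 48 h, 37 C compound exposure with 20 nM CPT in Tdp1-knockout DT40 cells stably expressing hTDP1, seeded 400/well; qHTS titration format.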
IL1B secr inh: blocks inflammasome-driven IL-1 beta release; THP-1 LPS/ATP IL-1B secretion, AlphaLISA, 16 h; stronger effect = lower value; activity change, % at 57.5 µM; 4.7% of 360,000 active; AID 743279; in the data active = activity change below about -50%; inconclusive = mostly about -30% to -49%
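Secreted IL-1B measured by AlphaLISA bead assay after 16 h compound exposure of THP-1 cells; compounds (final up to 57.5 uM) added 1 h before LPS (250 ng/mL) and ATP (1.25 mM) stimulation; lower signal means less secretion.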
Of the large screens only hits and unclear results are named; the others gave an inactive call. Sampled rows, rich in hits. Any-hit rate of the full collection: about 18%. Unless noted, calls come from the whole dose curve; as a rule, active = well fitted curve in the direction sought with a large enough effect; inconclusive = small, poorly fitted or top-dose-only effect, or another doubt; inactive = no such curve, though single readings can be large; an effect the other way counts as inactive or inconclusive.

COc1ccc(C(CNC(=O)c2ccc(S(=O)(=O)N(C)C)cc2)N2CCCCC2)cc1 (stereo not given)	none
COc1ccc(C2C(CN3CCOCC3)C(=O)N2c2ccccc2)cc1 (stereo not given)	TDP1 cell noCPT inconclusive
COc1cccc(C(=O)NC(C)c2nnc3n2CCN(CC=C(C)C)CC3)c1 (stereo not given)	none (no result: TDP1 inh, HepG2 tox, TGFb inhibitor, IL1B secr inh)
Cc1ccc(CN(C(=O)c2ccc(Cl)c([N+](=O)[O-])c2)C2CCS(=O)(=O)C2)o1 (stereo not given)	IL1B secr inh -95
COc1ccc(C2/C=C\CN(Cc3ccccc3)CC(=O)N2Cc2ccc(F)cc2)cc1 (stereo not given)	none (no result: TDP1 cell noCPT, TDP1 cell CPT, IL1B secr inh)
CC(C)(CNc1ccc(S(=O)(=O)C(F)(F)F)cc1[N+](=O)[O-])N1CCOCC1	TDP1 cell noCPT inconclusive, TDP1 cell CPT inconclusive, IL1B secr inh -53.1
CCOCCCNCC(=O)Nc1cc(S(=O)(=O)N2CCOCC2)ccc1N1CCOCC1	none
Cc1ccc(C(=O)CSc2nc3cc(C(=O)NC4CCCC4)ccc3c(=O)n2CC2CCCO2)c(C)c1 (stereo not given)	TDP1 cell noCPT inconclusive, TDP1 cell CPT 10µM (no result: IL1B secr inh)
Cc1ccc2c(c1)C1CN(C)CCC1N2Sc1ccccc1[N+](=O)[O-] (stereo not given)	TDP1 cell noCPT 16µM, TDP1 cell CPT inconclusive, IL1B secr inh -89
COC(=O)c1ccc(NCc2c(O)ccc(O)c2Br)cc1Cl	TDP1 cell noCPT 4.61µM, TGFb inhibitor inconclusive, TDP1 cell CPT 2.59µM, IL1B secr inh -118.5 (no result: TDP1 inh)
CC(OC(=O)CCN=C1NS(=O)(=O)c2ccccc21)C(=O)NCc1ccccc1 (stereo not given)	TDP1 cell noCPT inconclusive
CNc1ccc(Br)cc(C(=O)/C=C/c2cc(OC)ccc2OC)c1=O	TDP1 cell noCPT 10µM, TGFb inhibitor 16µM, TDP1 cell CPT 21µM, IL1B secr inh -99
CCC1(C)CC(=O)c2c(ccc3oc(C(=O)NCc4ccccc4)c(C)c23)O1 (stereo not given)	TDP1 cell noCPT 16.4µM, TGFb inhibitor inconclusive, TDP1 cell CPT 29.1µM (no result: IL1B secr inh)
Cc1ccc(CNC(=O)CCCn2c(=O)c3ccccc3n(Cc3ccccc3C)c2=O)cc1	TDP1 cell noCPT inconclusive, TDP1 cell CPT inconclusive (no result: IL1B secr inh)
CC(C)C(c1nnnn1CCc1ccccc1)N1CCOCC1 (stereo not given)	none
Cc1cc(O)c(N=Nc2ccc(C(=O)O)cc2)cc1C	none (no result: TDP1 inh)
CCCCn1c(SCC(=O)Nc2cc(C(F)(F)F)ccc2Cl)nnc1C(CC)N(C)C (stereo not given)	TDP1 cell noCPT 21µM, TDP1 cell CPT inconclusive
CCOc1ccccc1CNC(=O)c1oc2ccc3c(c2c1C)C(=O)CC(C)(C)O3	TDP1 cell noCPT 13µM, TDP1 cell CPT inconclusive (no result: TGFb inhibitor, IL1B secr inh)
Cc1cccc(NNC(=S)Nc2ccccc2)c1	TDP1 cell noCPT 2.6µM, TGFb inhibitor inconclusive, TDP1 cell CPT 4.1µM (no result: TDP1 inh)
O=C(N/N=C/c1ccc(-c2cccc([N+](=O)[O-])c2)o1)[C@H]1C[C@@H]1c1ccccc1	TDP1 cell noCPT 16µM, TDP1 cell CPT 29µM
OC(COC(c1ccc(Cl)cc1)c1ccc(Cl)cc1)CN1CCCC1 (stereo not given)	TDP1 cell CPT inconclusive, IL1B secr inh -51
Cc1cccc(NC(=O)c2ccc3c(c2)CCN3S(C)(=O)=O)c1C	none (no result: TDP1 inh)
COC(=O)C[C@H]1CC[C@H](NC(=O)c2ccc(F)cc2)[C@@H](CO)O1	none (no result: TDP1 inh, HepG2 tox, TGFb inhibitor)
COc1cccc(OCc2cc(C(=O)NCC3CCCCC3)no2)c1	none
COc1ccc(C(CNC(=O)c2cccc(S(=O)(=O)N3CCCC3)c2)N2CCCC2)cc1 (stereo not given)	none
CNc1ccc(Br)cc(C(=O)/C=C/c2ccc3c(c2)OCO3)c1=O	TDP1 cell noCPT 18µM, TGFb inhibitor inconclusive, TDP1 cell CPT 18µM, IL1B secr inh -100
C=C[C@H](CC(C)C)N(Cc1ccccc1)S(=O)(=O)N(Cc1ccccc1)[C@@H](C=C)CC(C)C	TDP1 cell noCPT 15µM, TDP1 cell CPT 13µM

Screening data from PubChem.
